The text below walks through data of PubChem BioAssay (NCATS).

The target of test [1] is Rap guanine nucleotide exchange factor 3 (Homo sapiens) (UniProt O95398). The test can be described thus: Confirmatory qHTS for antagonist of cAMP-regulated guanine nucleotide exchange factor 3 (EPAC1) (AID 1645880). Note: nearly all actives have a fitted effect of over 55% in size. Note: potency is the fitted concentration of half-maximal effect. The method, boiled down:
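Nucleotide exchange uses 100 nM EPAC1, 250 nM RAP1B-BODIPY-GDP and 50 uM GDP, with compounds in a concentration-titration series. After 5 min at room temperature, fluorescence (480 nm ex/540 nm em) is read every 5 min for 30 min. Data are normalized to control ATA and DMSO.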
(In qHTS, concentration-response curves come from the screen itself.)

For test [2] the target is unchanged. The test can be described thus: Confirmatory qHTS for agonist of cAMP-regulated guanine nucleotide exchange factor 3 (EPAC1) (AID 1645881).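 For activation: EPAC1 catalysed release of BODIPY-GDP from Rap1B seen as fluorescence loss; 100% = effect of cAMP agonist control.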 Note: nearly all actives have a fitted effect of over 75% in size. Note: potency is the fitted concentration of half-maximal effect.
In test [3] the target is Rap guanine nucleotide exchange factor 4 (Homo sapiens) (UniProt Q8WZA2). Kind of test: Confirmatory qHTS for agonist of cAMP-regulated guanine nucleotide exchange factor 4 (EPAC2) (AID 1645884). For activation: % is set by controls: 0 for no effect and ±100 for the full control effect.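 Note: nucleotide exchange releases bodipy-GDP from Rap1 and this lowers its fluorescence; nearly all actives have a fitted effect of over 65% in size.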 Note: potency is the fitted concentration of half-maximal effect.
Rap guanine nucleotide exchange factor 4 (Homo sapiens), sequence (Q8WZA2 whole entry, looked up): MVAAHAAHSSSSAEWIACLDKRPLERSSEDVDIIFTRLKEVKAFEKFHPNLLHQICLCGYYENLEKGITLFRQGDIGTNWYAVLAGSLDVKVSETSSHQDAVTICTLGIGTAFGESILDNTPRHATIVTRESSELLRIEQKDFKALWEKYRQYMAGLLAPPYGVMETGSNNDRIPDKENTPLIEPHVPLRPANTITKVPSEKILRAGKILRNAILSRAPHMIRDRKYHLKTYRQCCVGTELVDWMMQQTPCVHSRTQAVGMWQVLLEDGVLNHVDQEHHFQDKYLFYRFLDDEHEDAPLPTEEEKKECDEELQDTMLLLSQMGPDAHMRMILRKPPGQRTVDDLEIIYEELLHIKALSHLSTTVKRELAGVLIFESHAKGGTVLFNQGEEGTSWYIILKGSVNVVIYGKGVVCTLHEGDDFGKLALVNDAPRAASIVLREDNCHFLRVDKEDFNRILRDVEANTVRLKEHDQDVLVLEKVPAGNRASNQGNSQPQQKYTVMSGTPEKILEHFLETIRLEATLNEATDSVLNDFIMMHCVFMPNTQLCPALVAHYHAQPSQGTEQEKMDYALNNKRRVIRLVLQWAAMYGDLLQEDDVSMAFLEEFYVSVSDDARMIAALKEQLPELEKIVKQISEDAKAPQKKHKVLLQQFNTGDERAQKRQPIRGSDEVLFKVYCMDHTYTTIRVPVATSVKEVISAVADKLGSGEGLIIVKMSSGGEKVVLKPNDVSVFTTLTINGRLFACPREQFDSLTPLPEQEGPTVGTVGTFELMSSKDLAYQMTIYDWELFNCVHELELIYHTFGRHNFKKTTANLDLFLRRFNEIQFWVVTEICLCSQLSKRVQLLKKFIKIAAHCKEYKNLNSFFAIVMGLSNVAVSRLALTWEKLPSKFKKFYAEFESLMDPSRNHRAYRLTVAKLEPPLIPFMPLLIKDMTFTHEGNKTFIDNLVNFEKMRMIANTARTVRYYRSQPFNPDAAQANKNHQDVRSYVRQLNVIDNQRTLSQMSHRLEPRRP
For test [4] the target is unchanged. The test can be described thus: Confirmatory qHTS for antagonist of cAMP-regulated guanine nucleotide exchange factor 4 (EPAC2) (AID 1645885). For activity change, negative = inhibition: % is set by controls: 0 for no effect and ±100 for the full control effect. Note: nearly all actives have a fitted effect of over 25% in size. Note: potency is the fitted concentration of half-maximal effect.
The target of test [5] is Rap guanine nucleotide exchange factor 3 (Homo sapiens) (UniProt O95398). Kind of test: Counterscreen qHTS for antagonist of cAMP-regulated guanine nucleotide exchange factor 3 (EPAC1) (AID 1645888).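 Note: fluorescence loss as bound BODIPY-GDP is released from Rap1B; % of control where 0% means no effect.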 The method, boiled down: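 Rap1B–BODIPY-GDP (250 nM) with 50 uM GDP; compounds pin-transferred to 9.74 nM–152 uM final (activator) or from 7.32 nM upwards (inhibitor). Fluorescence Ex/Em 480/540 nm read at 5 and 30 min, then after adding cAMP or buffer, at room temperature.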
Rap guanine nucleotide exchange factor 3 (Homo sapiens), sequence (O95398 whole entry, looked up): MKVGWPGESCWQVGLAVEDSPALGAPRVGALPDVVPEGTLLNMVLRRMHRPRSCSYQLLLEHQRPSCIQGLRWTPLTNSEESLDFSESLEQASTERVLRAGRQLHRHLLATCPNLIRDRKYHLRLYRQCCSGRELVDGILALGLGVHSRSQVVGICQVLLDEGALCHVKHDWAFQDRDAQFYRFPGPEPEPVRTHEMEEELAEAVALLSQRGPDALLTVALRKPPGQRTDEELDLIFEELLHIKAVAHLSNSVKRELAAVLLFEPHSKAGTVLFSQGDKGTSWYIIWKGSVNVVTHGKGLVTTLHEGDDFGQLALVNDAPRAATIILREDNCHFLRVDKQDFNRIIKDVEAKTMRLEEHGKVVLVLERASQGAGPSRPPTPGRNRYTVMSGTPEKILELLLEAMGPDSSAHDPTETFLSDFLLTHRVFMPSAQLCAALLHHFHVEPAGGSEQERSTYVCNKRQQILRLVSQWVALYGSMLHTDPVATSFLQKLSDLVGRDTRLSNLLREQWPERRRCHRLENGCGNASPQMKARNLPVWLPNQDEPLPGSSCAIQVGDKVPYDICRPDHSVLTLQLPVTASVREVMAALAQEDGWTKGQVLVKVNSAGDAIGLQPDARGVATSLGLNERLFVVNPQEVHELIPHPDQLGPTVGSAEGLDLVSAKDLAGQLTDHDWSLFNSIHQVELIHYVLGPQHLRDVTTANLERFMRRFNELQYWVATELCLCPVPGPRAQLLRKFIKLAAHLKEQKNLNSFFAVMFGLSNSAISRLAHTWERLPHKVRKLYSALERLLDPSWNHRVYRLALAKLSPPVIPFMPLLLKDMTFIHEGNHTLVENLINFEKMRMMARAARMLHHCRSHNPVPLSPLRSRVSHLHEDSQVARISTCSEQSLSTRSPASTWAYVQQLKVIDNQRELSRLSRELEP
(In general: Counterscreens check selectivity or assay interference.)

Inconclusive results are not listed. Values without a mark were called inactive. Active and inactive are the calls of the source. Calls come from the whole dose curve; as a rule, active = well fitted curve in the direction sought with a large enough effect; inconclusive = small, poorly fitted or top-dose-only effect, or another doubt; inactive = no such curve, though single readings can be large; an effect the other way counts as inactive or inconclusive.

For the compound `CC(C)O/C(=N\S(=O)(=O)c1ccc(Cl)cc1)c1ccccc1`, the Potency result in test [1], in test [2], in test [3] and in test [5] was “inactive” throughout. In test [4], the Potency was 16.9 µM (active).

For the compound `COc1ccccc1C(=O)NC(=O)Cn1nc(C)c([N+](=O)[O-])c1C`, the Potency entry in test [1], in test [2] and in test [4] was “inactive” in each case. Besides, in test [3], the activation was 4.27% [at 17.1 µM, percent relative to cAMP agonist control]. The activity change, negative = inhibition in test [5] was 11.7% [at 30.8 µM].

Turning to `CNC[C@H]1Oc2ccc(NC(=O)Nc3ccccc3)cc2CC(=O)N([C@H](C)CO)C[C@H]1C`, the Potency result in test [1], in test [2], in test [3], in test [4] and in test [5] was “inactive” each time.

`Cc1ccccc1C(=O)NCC(=O)N1CCN(c2ccccn2)CC1`: the Potency entry in test [1], in test [2] and in test [4] was “inactive” throughout. Moreover, the activation in test [3] is 9.91% [at 17.1 µM, percent relative to cAMP agonist control]. Moreover, the activity change, negative = inhibition in test [5] was -4.53% [at 30.8 µM].

For `CN(C)c1nc(Oc2ccc(=O)[nH]n2)nc(N2CCOCC2)n1`, the Potency result in test [1], in test [2], in test [3], in test [4] and in test [5] was “inactive” each time.

For the compound `CCOc1ccc(NCc2nc3ccccc3n2CCOc2ccccc2)cc1`, the Potency result in test [1], in test [2] and in test [4] was “inactive” each time. The activation in test [3] is 16.9% [at 17.1 µM, percent relative to cAMP agonist control]. Also, the activity change, negative = inhibition in test [5] was 4.92% [at 30.8 µM].

On to `COC(=O)c1cc2oc(C)cc2n1Cc1ccc(Br)cc1F`, for which the Potency result in test [1], in test [2], in test [3], in test [4] and in test [5] was “inactive” each time.

Take `O=C(c1ccco1)N(Cc1cccc([N+](=O)[O-])c1)c1ccc(Br)cc1`: the Potency result in test [1], in test [2], in test [3], in test [4] and in test [5] was “inactive” throughout.

In the case of `COc1ccc(N/C=C2\CCc3ccccc3C2=O)cc1`, the Potency entry in test [1], in test [4] and in test [5] was “inactive” throughout. In addition, the Potency in test [2] was 89.1 µM (active); in test [3] it was 100 µM (active).

Regarding `CCc1noc(C)c1C(=O)N1CCCSC1=Nc1ccccc1C(C)C`, the Potency entry in test [1], in test [2], in test [3], in test [4] and in test [5] was “inactive” in each case.

For the compound `Cc1nc2sc(C(c3cccs3)N3CCN(c4ccccc4)CC3)c(O)n2n1` (stereo not given), the Potency result in test [1], in test [2], in test [3], in test [4] and in test [5] was “inactive” throughout.

For `CCN(CC)S(=O)(=O)c1c(Br)cc(C)cc1Br`, the Potency entry in test [1] and in test [2] was “inactive” throughout. Further, the activation in test [3] is 0.523% [at 17.1 µM, percent relative to cAMP agonist control]. Also, in test [4], the Potency was 3.79 µM (active). In test [5], the activity change, negative = inhibition was -9.59% [at 30.8 µM].

In the case of `CCOC(=O)C1C(=O)C=C(c2ccccc2)CC1c1ccccc1` (stereo not given), the Potency result in test [1], in test [2] and in test [4] was “inactive” each time. Besides, in test [3], the activation was 12.3% [at 17.1 µM, percent relative to cAMP agonist control]. The activity change, negative = inhibition in test [5] was -11.6% [at 30.8 µM].

In the case of `CS(=O)(=O)c1ccc2c(c1)sc1nc(=O)c(/C=C3/C=CC(=O)C(O)=C3)c(N)n12`, the Potency in test [1] was 3.38 µM (active). In addition, the Potency entry in test [2], in test [3], in test [4] and in test [5] was “inactive” in each case.

In the case of `O=C(O)c1ccc(NC2=C/C(=N/S(=O)(=O)c3cccs3)c3ccccc3C2=O)cc1`, in test [1], the Potency was 60.1 µM (active). Further, the Potency result in test [2], in test [3], in test [4] and in test [5] was “inactive” throughout.

Take `COC(=O)C1=NNCC12CC(=O)N(c1ccc(Br)cc1)C2=O` (stereo not given): the Potency result in test [1], in test [2], in test [3], in test [4] and in test [5] was “inactive” in each case.

For `COC(=O)c1[nH]c2cc(C)ccc2c1NC(=O)CN1CCCc2ccccc21`, the Potency result in test [1], in test [2], in test [3], in test [4] and in test [5] was “inactive” in each case.

`COc1ccc(NS(=O)(=O)c2ccc3[nH]c4c(c3c2)CCCCCC4)cc1`: the Potency entry in test [1], in test [2], in test [3] and in test [5] was “inactive” in each case. For the same compound, in test [4], the outcome was “inactive [at 12.7 µM]”.

Consider `O=C(N/N=C\c1cc([N+](=O)[O-])ccc1N1CCCC1)c1ccccn1`, for which the Potency result in test [1], in test [2] and in test [4] was “inactive” throughout. In addition, the activation in test [3] is 3.56% [at 17.1 µM, percent relative to cAMP agonist control]. Moreover, the activity change, negative = inhibition in test [5] is -14.6% [at 30.8 µM].

As for `CNc1ccc(Br)cc(C(=O)/C=C/c2ccc(Cl)cc2Cl)c1=O`, the Potency in test [1] is 12 µM (active). Further, the Potency entry in test [2], in test [3], in test [4] and in test [5] was “inactive” each time.

Turning to `CC1=NN(c2ccccc2)C(=O)C1/C=C1\NC(=S)NC1=O` (stereo not given), the Potency in test [1] is 67.5 µM (active). In addition, the Potency result in test [2], in test [3], in test [4] and in test [5] was “inactive” in each case.

In the case of `COc1ccc(C(=O)NCc2ccc3c(c2)CCN3C(=O)c2ccc(C)cc2)cc1`, the Potency result in test [1], in test [2], in test [3], in test [4] and in test [5] was “inactive” throughout.

Consider `Cc1cccc(CN2[C@@H](CC(C)C)COCCS2(=O)=O)c1`, for which the Potency result in test [1], in test [2], in test [3], in test [4] and in test [5] was “inactive” throughout.

Regarding `O=C1C(Cl)=C(NC(=O)c2ccccc2)C(=O)C(Cl)=C1NC(=O)c1ccccc1`, the Potency entry in test [1], in test [2], in test [3], in test [4] and in test [5] was “inactive” each time.
